# Experimental data reported in ChEMBL document CHEMBL1201862, “PubChem BioAssay data set” (2004).
# Out of some 58,000 sequences screened, about 4,000 (6.9%) were called active. The rule behind the calls is not given here. Only a sample is shown. Measured potencies and affinities stand elsewhere.
# Tested on: HCT-15
row,Substance,GI50 [µM]
1,"cis-Bis[[(trimethylsilyl)methyl]amino]tetrachloroplatinum(IV), CHEMBL2146191",3.42
2,"[Bis(aminomethyl)tetramethylenesilane]dichloropaltinum(II), CHEMBL2146205",20.5
3,"[Bis(aminomethyl)dimethylsilane]tetrachloroplatinum(IV), CHEMBL2146190",8.45
4,"CISPLATIN, CHEMBL11359",7.21
5,"[Bis(aminomethyl)dimethylsilane]dichloroplatinum (II), CHEMBL2146201",27.5
6,"[Bis(aminomethyl)tetramethylenesilane]tetrachloropaltinum(IV), CHEMBL2146189",3.62
7,"mu-(1,7-nanodiamine-N,N')bis-(cis-aminedichloroplatimum (II)), CHEMBL2146215",37.1
8,"[Bis(aminomethyl)pentamethylenesilane]dichloropaltinum(II), CHEMBL2146202",5.21
9,"[Bis(aminomethyl)diethylsilane]tetrachloroplatinum(IV), CHEMBL2146203",2.45
10,"[Bis(aminomethyl)pentamethylenesilane]tetrachloropaltinum(IV), CHEMBL2146204",0.953
11,"[Bis(aminomethyl)ethylmethylsilane]tetrachloroplatinum(IV), CHEMBL2146192",3.5
